About 83,000 compounds went through this panel and 20% of them were active in at least one assay; those are over-represented in the sample as a whole.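 Negative percent growth values reflect cell death: -40 means 40% of the cells present at the start died, and -100 means all died.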 Unmarked numbers belong to inactive results. Activity calls are given as the source filed them. The calls were made as follows: active = growth percent below 10; inactive = the rest.
Key:
Experiment in all cases: NCI-60 one-dose screen, 48 h (100 = growth as untreated, 0 = no growth, -100 = all killed)
Conditions in all cases: 10 µM unless noted
[1] = system: T-47D breast
[2] = system: BT-549 breast
[3] = system: MDA-MB-435 melanoma
[4] = system: SW-620 colon
[5] = system: MCF7 breast
[6] = system: HCT-116 colon
[7] = system: HCC-2998 colon
[8] = system: KM12 colon

## CC1(C)CC[C@]2(C(=O)NCCCCCCN(CCCN)CCCN)CC[C@]3(C)C(=CC[C@@H]4[C@@]5(C)CC[C@H](O)C(C)(C)[C@@H]5CC[C@]43C)[C@@H]2C1
[1]
  growth: 98.6%
[2]
  growth: 102%
[3]
  growth: 105%
[4]
  growth: 107%
[5]
  growth: 93.4%
[6]
  growth: 99.2%
[7]
  growth: 103%
[8]
  growth: 102%

## NS(=O)(=O)c1ccc(Nc2nc(Nc3ccccc3)nc(N3N=C(c4ccc(Cl)cc4)CC3c3ccc(Cl)cc3)n2)cc1 (configuration not stated)
[1]
  growth: 51.3%
[2]
  growth: 73.2%
[3]
  growth: 39.1%
[4]
  growth: 54.4%
[5]
  growth: 12.8%
[6]
  growth: 14.1%
[7]
  growth: 13.1%
[8]
  growth: 5.08% (active)

## O=C(Nc1ccc(N2CCOCC2)cc1)Nc1ccc2c(ccn2C(=O)c2cccc(F)c2)c1
[1]
  growth: 68.9%
[2]
  growth: 71.7%
[3]
  growth: 68.3%
[4]
  growth: 74.5%
[5]
  growth: 53.2%
[6]
  growth: 24.2%
[7]
  growth: 62.4%
[8]
  growth: 74.1%

## C1=CC(c2nn3c(-c4ccccc4)nnc3s2)=Cc2ccccc2O1
[1]
  growth: 19.7%
[2]
  growth: 77.9%
[3]
  growth: 46.7%
[4]
  growth: 16.6%
[5]
  growth: 30.7%
[6]
  growth: 41.1%
[7]
  growth: 97%
[8]
  growth: 85.5%

## COc1cc(NC(=O)Nc2cccc(-c3cc(=O)c4c(OC)c(OC)c(OC)cc4o3)c2)cc(OC)c1OC
[1]
  growth: 11.9%
[2]
  growth: 31.9%
[3]
  growth: 57.1%
[4]
  growth: 41.3%
[5]
  growth: 40.7%
[6]
  growth: 28.9%
[7]
  growth: 60.7%
[8]
  growth: 38.7%

## CC(O)c1cccc(/C(N)=N/C(N)=N/c2nc3ccccc3s2)c1 (configuration not stated)
[1]
  growth: 83.6%
[2]
  growth: 117%
[3]
  growth: 98%
[4]
  growth: 98.2%
[5]
  growth: 90.5%
[6]
  growth: 70.1%
[7]
  growth: 118%
[8]
  growth: 83.2%

## N#CC1=C2NCCCNc3oc(nc3C#N)Cc3ccccc3CC(=N1)O2
[1]
  growth: 92.6%
[2]
  growth: 135%
[3]
  growth: 95.1%
[4]
  growth: 50.7%
[5]
  growth: 33.8%
[6]
  growth: 23.4%
[7]
  growth: 114%
[8]
  growth: 93.6%

## Cc1cccc(N2CCN(C3=C(Cl)C(=O)c4ncccc4C3=O)CC2)c1
[1]
  growth: -39.5% (active)
[2]
  growth: 97.9%
[3]
  growth: 11.8%
[4]
  growth: 11%
[5]
  growth: 5.92% (active)
[6]
  growth: -16.3% (active)
[7]
  growth: 107%
[8]
  growth: 92.2%

## CCCCCCOC(=O)c1cc(-c2ccc(F)cc2)nc2ccccc12
[1]
  growth: 88.8%
[2]
  growth: 103%
[3]
  growth: 99.9%
[4]
  growth: 93.5%
[5]
  growth: 91.5%
[6]
  growth: 93.3%
[7]
  growth: 106%
[8]
  growth: 96.1%

## CCc1cc(OC(=O)N2CCC(N3CCCCC3)CC2)ccc1Nc1cc(-c2ccc(-n3cccn3)cc2)[nH]n1
[1]
  growth: 97.2%
[2]
  growth: 87.6%
[3]
  growth: 37.3%
[4]
  growth: -38.3% (active)
[5]
  growth: 6.81% (active)
[6]
  growth: -64.1% (active)
[7]
  growth: 83.8%
[8]
  growth: 70.1%

## O=C1C(N2CCN(c3ccccc3)CC2)=C(Cl)C(=O)c2ncccc21
[1]
  growth: -54.2% (active)
[2]
  growth: 97.3%
[3]
  growth: -67% (active)
[4]
  growth: -35% (active)
[5]
  growth: -44.7% (active)
[6]
  growth: -56.1% (active)
[7]
  growth: 97.8%
[8]
  growth: 92.3%

## Nc1ncc(-c2ccc3ncnc(NCc4ccccc4)c3c2)cn1
[1]
  growth: 15%
[2]
  growth: 34.5%
[3]
  growth: 65.1%
[4]
  growth: 73.7%
[5]
  growth: 19.3%
[6]
  growth: 66.5%
[7]
  growth: 59.8%
[8]
  growth: 72.1%

## COc1cc2oc(-c3cccc(NC(=O)[C@@H](N)C(C)C)c3)cc(=O)c2c(OC)c1OC
[1]
  growth: 87.3%
[2]
  growth: 104%
[3]
  growth: 109%
[4]
  growth: 105%
[5]
  growth: 92.9%
[6]
  growth: 98.6%
[7]
  growth: 109%
[8]
  growth: 101%

## O=C(CSc1nnc(-c2ccc(Cl)cc2)n1-c1ccccc1)Nc1ccccc1Cl
[1]
  growth: 45.7%
[2]
  growth: 53.8%
[3]
  growth: 80.9%
[4]
  growth: 51.6%
[5]
  growth: 66.4%
[6]
  growth: 12.1%
[7]
  growth: 88.3%
[8]
  growth: 80%

From PubChem BioAssay (NCI)
